Among all 310,000 compounds or so, about 1,200 (0.39%) were called active. The rule behind the calls is not given here. The list is a sample of the results. Measured potencies and affinities stand elsewhere.
Molecular target: Large T antigen (Simian virus 40) (UniProt P03070)
Assay: SV40 large T antigen inhibitors, biochemical (AID 1903)
Conditions: SV40 large T antigen ATPase/helicase inhibition assay; at 20 µM; active compounds read high

Large T antigen (Simian virus 40), sequence (P03070 whole entry, looked up): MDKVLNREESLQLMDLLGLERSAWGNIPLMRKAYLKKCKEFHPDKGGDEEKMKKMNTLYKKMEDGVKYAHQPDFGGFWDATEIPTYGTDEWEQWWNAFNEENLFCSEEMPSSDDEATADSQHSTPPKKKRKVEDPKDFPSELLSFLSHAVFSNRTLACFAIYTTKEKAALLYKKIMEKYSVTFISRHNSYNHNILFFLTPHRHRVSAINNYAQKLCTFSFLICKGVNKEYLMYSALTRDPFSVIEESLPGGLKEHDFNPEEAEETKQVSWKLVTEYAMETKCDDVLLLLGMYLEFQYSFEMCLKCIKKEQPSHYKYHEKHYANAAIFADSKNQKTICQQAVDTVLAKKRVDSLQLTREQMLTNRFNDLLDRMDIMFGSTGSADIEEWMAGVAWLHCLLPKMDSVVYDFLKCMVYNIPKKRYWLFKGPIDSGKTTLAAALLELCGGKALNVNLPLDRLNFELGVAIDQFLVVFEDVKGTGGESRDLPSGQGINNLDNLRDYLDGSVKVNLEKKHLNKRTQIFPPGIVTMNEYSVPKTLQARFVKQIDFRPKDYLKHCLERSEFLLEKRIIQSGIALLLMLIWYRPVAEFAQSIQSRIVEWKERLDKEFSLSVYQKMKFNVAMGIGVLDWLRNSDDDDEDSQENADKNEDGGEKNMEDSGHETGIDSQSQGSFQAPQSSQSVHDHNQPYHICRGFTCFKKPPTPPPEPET

inhibition, inactive:
O=C(NCc1ccco1)/C(=C/c1ccc(F)cc1)NC(=O)c1ccccc1 5.2%
O=C(O)CC1(CC(=O)Nc2ccc3ccccc3n2)CCCCC1 10.8%
Cc1cccc(N=C2N=C(N)c3ccccc32)c1 0.797%
COc1ccc(-c2nc3ccccn3c2NC2CCCCC2)cc1SC1CCCCC1 9.08%
COc1ccc(-c2cn(Cc3ccc(C)cc3)nn2)cc1 5.41%
COCCOC(=O)C1=C(C)NC(=O)NC1c1cn(-c2ccccc2)nc1-c1cccs1 (stereo unspecified) 8.59%
Cc1cccc(Oc2ccccc2N)c1 -2.44%
CC(=O)Nc1ccc(NC(=O)Oc2ccccc2)cc1 16.2%
O=C(Nc1ccc(N2CCN(c3ccc(O)cc3)CC2)cc1)Oc1ccccc1 16.3%
O=C(CC1C(=O)NCCN1CC(c1ccccc1)c1ccccc1)NC1CC1 (stereo unspecified) 3.88%
OCC1(CCCc2ccccc2)CCN(C2CCC2)CC1 4.13%
O=C(COC(=O)C1=COCCO1)NCc1ccc(F)cc1 17.7%
Cc1ccccc1OCCC(=O)Nc1ccc(F)c(Cl)c1 7.2%
CCCCCCCCC1=NCCc2c1[nH]c1ccccc21 7.25%
Cc1cc(=O)[nH]c2cc(O)ccc12 12.9%
COc1cccc(C=Nc2ccccc2C(=O)Nc2ccccc2)c1O 1.08%
Nc1cc(-c2ccc(Cl)cc2)nn1S(=O)(=O)c1ccccc1 0.87%
COc1ccc(/C=C(\C#N)C(=O)Nc2cccc3ncccc23)cc1OC 6.66%
N#C/C(=C/c1ccc(N2CCOCC2)o1)C(=O)Nc1ccccc1 8.94%
N#C/C(=C\c1ccc(O)c(Br)c1)C(=O)NCc1ccccc1 12.1%
COc1ccc(/C=C(/C#N)C(=O)Nc2ccccc2C)cc1C(=O)O 9.24%
N#C/C(=C/c1ccc(N2CCCCC2)o1)C(=O)Nc1ccc(Cl)cc1 22.3%
COc1cc(/C=C(\C#N)C(=O)Nc2cccc3ncccc23)ccc1O 3.35%
COc1ccc(/C=C(\C#N)C(=O)NCc2ccccc2)cc1O 8.17%
CCc1ccc(NC(=O)/C(C#N)=C\c2ccc(OC)c(C(=O)O)c2)cc1 1.43%
CCOP(=O)(O)c1ccccc1OCCOCCOc1ccccc1P(=O)(O)OCC -4.92%
COc1ccc(Cl)cc1Nc1nc(-c2sc(NC(=O)c3ccccc3)nc2C)cs1 2.67%
CCOC(=O)Cn1c(=NC(=O)C(C)C)sc2c(C)cc(C)cc21 14%
CCCc1nnc(NC(=O)CCC(=O)N2CCCCC2CC)s1 (stereo unspecified) 6.09%
O=C(C(=O)N1CCCc2ccccc21)N1CCCc2ccccc21 -4.81%
COc1ccc(/C=C(\C#N)C(=O)NC(C)c2ccccc2)cc1O (stereo unspecified) 4.31%
COc1cc(/C=C(\C#N)C(=O)NCCc2ccccc2)cc(OC)c1O 23.4%
O=C1NC(=S)N/C1=C\c1ccccc1OCc1ccc(C(=O)O)cc1 11.5%
N#C/C(=C\c1ccc(O)c(O)c1)C(=O)NCCCc1ccccc1 37.7%
COc1cc(/C=C(\C#N)C(=O)N2CCc3ccccc32)ccc1O 57%
CC(NC(=O)/C(C#N)=C/c1ccc(C(=O)O)cc1)c1ccccc1 (stereo unspecified) 2.43%
CN1C(=O)S/C(=C\c2ccccc2OCc2ccc(C(=O)O)cc2)C1=O 10.5%
Cc1nnc(NC(=O)CSc2n[nH]c(-c3ccccc3)n2)s1 -0.77%
O=C(CC(C(=O)N1CCc2ccccc21)n1ccnc1)NCC1CCCO1 (stereo unspecified) 2.93%
COc1ccccc1N(C)S(=O)(=O)c1ccc(C(=O)OCC(=O)NCC(F)(F)F)cc1 21.8%
COc1ccc(OCCCC(=O)OCC(=O)NNC(=O)c2ccc([N+](=O)[O-])cc2)cc1 11.8%
COc1ccc2c(=O)c(N3C(=O)c4ccccc4C3=O)c(C)oc2c1 0.21%
COc1ccc(C)cc1NC(=O)Nc1ccc2c(c1)CCC2 -11.4%
COc1cc(/C=C(/C#N)C(=O)Nc2ccccc2)c(Br)cc1OCc1ccc(C(=O)O)cc1 12.2%
N#C/C(=C/c1ccc(C(=O)O)cc1)C(=O)Nc1ccccc1 2.52%
COC(=O)c1ccc(COc2ccccc2/C=C(\C#N)C(=O)Nc2ccc(C)cc2)cc1 3.16%
N#C/C(=C/c1ccc(O)c([N+](=O)[O-])c1)C(=O)Nc1ccccc1 6.93%
CCOC(=O)Cc1csc(NC(=O)CCCN2C(=O)c3ccccc3C2=O)n1 1.05%
Cc1[nH]c2ccccc2c1C(Nc1nccs1)c1ccncc1 (stereo unspecified) 0.2%
CCOc1ccc(NC(=O)CCn2c(=O)[nH]c3ccsc3c2=O)cc1 9.67%
Cc1ccc(S(=O)(=O)N(C)C)cc1NC(=O)CSc1nc2ccccc2c(=O)n1CC1CCCO1 (stereo unspecified) 23.7%
O=C(Nc1ncccn1)C1=C(O)c2ccccc2S(=O)(=O)N1Cc1ccccc1 2.54%
Cc1cc(Cl)c(S(=O)(=O)NC2CCCCC2)cc1OCC(=O)Nc1nncs1 1.03%
Cc1ccc(NC(=O)CCNS(=O)(=O)c2ccc3c(c2)CCC(=O)N3)c(Br)c1 3.77%
Cc1ccccc1NC(=O)CCNS(=O)(=O)c1ccc2c(c1)CCC(=O)N2 5.35%
CC(C)(C)n1nc2c(c1NC(=O)Cc1cccc3ccccc13)CS(=O)(=O)C2 2.22%
Brc1cccc(Cn2c(-c3cncs3)nc3ccccc32)c1 12%
CC(=O)c1cccc(NC(=O)COC(=O)COc2ccccc2C)c1 2.51%
COc1cc2ccc(=O)oc2cc1O 2.12%
CC(C)c1cc2cc3ccc(=O)oc3cc2o1 4.47%
O=C1CCCc2[nH]nc(-c3cccnc3)c21 12%
Cc1c(C)c2cc(Cl)c(O)c(CN(C)C)c2oc1=O 6.8%
Cc1c(Br)c(=O)oc2c(Br)c(O)ccc12 23.7%
C/C(=N\N=C\c1ccccc1F)c1nnn(-c2nonc2N)c1C -1.72%
O=C(NCc1ccc(Cl)cc1)c1cnn2ccccc12 3.57%
CC(=O)Nc1ccc(Nc2ccccc2)cc1 23.7%
O=C(Nc1ccccc1)N1CCOCC1 12.8%
CCC(=O)Nc1ccc(Nc2ccccc2)cc1 33.2%
O=C(O)C1CCCCC1C(=O)Nc1ccccc1Nc1ccccc1 (stereo unspecified) 20.9%
O=C(O)C1CCCCC1C(=O)Nc1ccc(-c2ccccc2)cc1 (stereo unspecified) -3.79%
O=C(Nc1ccc(F)cc1)N1CCOCC1 0.68%
O=C(Nc1ccc(Nc2ccccc2)cc1)c1ccccc1 16.9%
O=C(Nc1ccccc1)Nc1ccc(Nc2ccccc2)cc1 25.8%
CC(=O)COc1ccc2c(c1C)O/C(=C\c1ccco1)C2=O 35.5%
CCN1C(=O)CC(c2ccc(OC(C)C)cc2)C1=O (stereo unspecified) -0.45%
CC[C@H](C)[C@H](NC(N)=O)C(=O)Nc1ccc(NC(C)=O)cc1 9.4%
CCOC(=O)c1cnc(N)nc1C(F)(F)F -4.94%
O=C(COC(=O)c1ccc2c(c1)OCCO2)Nc1cc(S(=O)(=O)N2CCOCC2)ccc1Cl 12.3%
COCCn1c(N2CCCC2)nc2c1c(=O)[nH]c(=O)n2C 5.19%
Cc1ccc(-c2nnc(CCC(=O)N(C)Cc3nccs3)o2)s1 -8.55%
Nc1cccc(S(=O)(=O)c2ccc(N)c(N)c2)c1 25.5%
Nc1ccc(S(=O)(=O)c2ccc(N)c(N)c2)cc1 20.9%
O=C(c1cnn2c(C(F)F)cc(-c3ccccc3)nc12)N1CCCCC1c1cccnc1 (stereo unspecified) 1.99%
COc1ccc(NC(=O)c2ccc3c(c2)NC(=O)CO3)cc1OC -1.26%
Cc1ccccc1S(=O)(=O)Cc1ccc(C(=O)NC2CC2)o1 11.4%
CCC1=NN2C(=N)/C(=C/c3ccc(OS(=O)(=O)c4ccc(C)cc4)c(OC)c3)C(=O)N=C2S1 15.3%
CCC1=NN2C(=N)/C(=C\c3ccc(OCCOc4ccccc4)c(OC)c3)C(=O)N=C2S1 10.4%
COc1cc(/C=C2/C(=N)N3N=C(C)SC3=NC2=O)ccc1OS(=O)(=O)c1ccc(C)cc1 3.08%
COc1cc(/C=C2\SC(c3ccc(C)cc3)=NC2=O)ccc1O 23.4%
CCOc1cc(/C=C2/C(=N)N3N=C(CC)SC3=NC2=O)ccc1OC(=O)c1ccco1 1.88%
COc1cc(/C=C2\C(=N)N3N=C(S(C)(=O)=O)SC3=NC2=O)ccc1OS(=O)(=O)c1ccccc1 26.3%
CC(CCc1ccccc1)C(=O)NO (stereo unspecified) -1.59%
Cc1cc(NC(=O)c2cccc(S(=O)(=O)Nc3cccc(C(=O)O)c3)c2)no1 12.5%
CCOc1ccc(N2C(=O)CC(N3CCN(C(=O)CN4CCCC4)CC3)C2=O)cc1 (stereo unspecified) 15.8%
CN(C)CCN(C(=O)c1ccc(S(=O)(=O)N(C)C)cc1)c1nc2cc3c(cc2s1)OCCO3 3.41%
Cc1cccc(C(=O)N[C@H](C(=O)NCCc2ccc(S(N)(=O)=O)cc2)C(C)C)c1 9.44%
